Screens (PubChem)
MEKK3 PB1 HTS – MEKK3-MEK5 PB1 interaction, increase or decrease. bead-based flow cytometry, Alexa488-MEK5 binding to MEKK3; actives lie on both sides; 0 = blocked by unlabeled MEK5, 100 = vehicle. binding response (% of control), % at 10 µM. 290,000 tested, 1.4% active. AID 1529;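 active = binding response more than 3 SD above or below the average of its plate-row segment, actives on both sides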;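 also: Alexa488 bead fluorescence after subtracting the streptavidin-only scavenger bead signal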
Target sequence (Q99759 whole entry, looked up): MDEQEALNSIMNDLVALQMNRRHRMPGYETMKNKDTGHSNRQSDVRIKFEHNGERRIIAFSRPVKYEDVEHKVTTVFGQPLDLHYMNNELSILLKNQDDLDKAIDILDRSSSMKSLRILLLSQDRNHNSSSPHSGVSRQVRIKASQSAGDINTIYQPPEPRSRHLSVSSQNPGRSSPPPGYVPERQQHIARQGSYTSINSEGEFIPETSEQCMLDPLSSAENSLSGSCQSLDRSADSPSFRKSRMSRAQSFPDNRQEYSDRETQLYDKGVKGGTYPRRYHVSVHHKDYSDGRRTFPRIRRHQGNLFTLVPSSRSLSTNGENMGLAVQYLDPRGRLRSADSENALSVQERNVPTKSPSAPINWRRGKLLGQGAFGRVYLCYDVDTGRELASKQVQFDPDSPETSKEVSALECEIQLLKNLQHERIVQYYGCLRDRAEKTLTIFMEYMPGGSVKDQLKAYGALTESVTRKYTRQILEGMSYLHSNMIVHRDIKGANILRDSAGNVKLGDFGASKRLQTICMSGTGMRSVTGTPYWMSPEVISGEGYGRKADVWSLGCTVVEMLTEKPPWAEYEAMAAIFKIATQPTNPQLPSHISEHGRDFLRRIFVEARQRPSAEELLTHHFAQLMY
GRK2 aptamer HTS – inhibitors of human GRK2 displacing RNA aptamer; bead flow cytometry, FAM-aptamer displacement from GRK2; 330,000 tested, 0.59% active; inhibition of aptamer binding, % at 10 µM; P25098; AID 488847;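 active = inhibition of aptamer binding above 40%, roughly 3 SD of noise, on plates passing a quality check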;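 also: median bead fluorescence of bound FAM aptamer so fluorescent compounds give negative values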
MEKK2wt PB1 HTS – raises or lowers MEK5 binding to wildtype human MEKK2 PB1 domain. AID 1531. binding response (% of control), % at 10 µM. Q9Y2U5. 290,000 tested, 1.1% active. bead flow cytometry, Alexa488-MEK5 binding to MEKK2 WT; actives lie on both sides; in the data active = binding response below about 67% or above about 130%
B2AR ag – agonists of human beta-2 adrenergic receptor inducing internalization; AID 504454; Am2.2-beta2AR cells, FAP receptor internalization, flow cytometry; P07550; response, % (test concentration not listed); 340,000 tested, 0.43% active;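 active = response above a set limit, near 3 SD of response in nonfluorescent compounds, cut at about 42% in these data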
MEKK2 mut-MEK5 – signal of MEK5 binding to mutant human MEKK2 PB1 domain; bead flow cytometry, Alexa488-MEK5 binding to MEKK2 mutant; 290,000 tested, 0.35% active; percent response, % at 10 µM; in the data active = percent response above about 24%, passing the limit was not always enough
GRK2 CP1 – human GRK2 inhibition confirmation, cherry pick 1; shares compounds with GRK2 aptamer HTS; bead-bound GRK2, FAM-aptamer displacement, flow cytometry; aptamer displacement, % at 10 µM; 2,000 tested, 4% active; AID 504451;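 active = aptamer displacement above 40%, near three times the noise of non-fluorescent compounds, on plates passing quality checks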;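 also: negative values mostly reflect intrinsic compound fluorescence rather than true enhancement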
Aptamer quench 1 – quenches fluorescent RNA aptamer, GRK2 hit artifact. shares compounds with GRK2 aptamer HTS. Fluorescent RNA aptamer beads, quenching, flow cytometry; active compounds read high. 110 tested, under 10 active. fluorescence change (kMESF span), kMESF (test concentration not listed);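 active = compounds whose bead fluorescence drops by more than 37 kMESF across the dose range, marking them as dye quenchers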
FAM quench CP1 – counter-screen for GRK2 aptamer inhibitors: fluorescent aptamer quenchers; shares compounds with GRK2 aptamer HTS; Carboxyfluorescein RNA aptamer on beads, flow cytometry quenching; active compounds read low; fluorescence response (% of DMSO), % at 10 µM; 2,000 tested, under 10 active; AID 504580;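 active = compounds that quench the bead-bound fluorescent RNA probe, cutting fluorescence to under half of the solvent control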;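 also: counterscreen run without GRK2 so only probe quenching by compound is measured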
Large screens that a line does not name were inactive (follow-up assays come after a bar, where shown). The list is not random: actives were taken first. Their share in the collection is about 2.9%.

CCOc1cc(N2CCOCC2)c(OCC)cc1NC(=O)c1nn(CC)c(=O)c2ccccc12	none (no result: MEKK3 PB1 HTS, MEKK2wt PB1 HTS, MEKK2 mut-MEK5)
CC1Cc2nc(SCC(=O)N3CCCC3)n(C)c(=O)c2S1 (configuration not stated)	GRK2 aptamer HTS 100 | GRK2 CP1 inactive | FAM quench CP1 inactive
CC1(C)CC(=O)C2=C(C1)c1c(ccc3ccccc13)NC2c1ccc(OCC(=O)O)cc1 (configuration not stated)	GRK2 aptamer HTS 78 | GRK2 CP1 inactive | FAM quench CP1 inactive
COc1cccc(-c2nnc(-c3ccc(C(F)(F)F)cc3)o2)c1	none
CC(Oc1cccnc1[N+](=O)[O-])C(=O)Nc1ccc(Cl)cn1 (configuration not stated)	none (no result: MEKK3 PB1 HTS, MEKK2wt PB1 HTS, MEKK2 mut-MEK5)
CCCN(C1CCS(=O)(=O)C1)S(=O)(=O)c1ccc(F)cc1 (configuration not stated)	none (no result: MEKK3 PB1 HTS, MEKK2wt PB1 HTS, MEKK2 mut-MEK5)
COc1ccccc1NC(=O)Cc1csc(NC(=S)Nc2ccccc2)n1	GRK2 aptamer HTS 58.0 | GRK2 CP1 inactive | FAM quench CP1 inactive
C[C@@H](NC(=O)c1[nH]cnc1C(=O)Nc1cccc(Cl)c1)c1ccccc1	none (no result: MEKK3 PB1 HTS, MEKK2wt PB1 HTS, MEKK2 mut-MEK5) | GRK2 CP1 inactive | FAM quench CP1 inactive
CCN(CC)CCNC(=O)c1ccc(NC(=O)Cc2ccccc2F)cc1	none
NC(=O)c1cc(S(=O)(=O)N2CCc3ccccc3C2)cs1	none
COc1ccc(CNC(=O)C(C)Sc2nc3ccccc3c(=O)n2CC2CCCO2)cc1 (configuration not stated)	none (no result: MEKK3 PB1 HTS, MEKK2wt PB1 HTS, MEKK2 mut-MEK5)
COc1cccc(-c2c(NC(C)=O)n(C)c3ccccc3c2=O)c1	GRK2 aptamer HTS 46 | GRK2 CP1 inactive | FAM quench CP1 inactive
Fc1ccc(-c2csc(Nc3ccccn3)n2)cc1	none
Nc1nc(O)c(N=Nc2ccc(S(N)(=O)=O)cc2)c(=O)[nH]1	GRK2 aptamer HTS 44 (no result: B2AR ag) | GRK2 CP1 inactive | FAM quench CP1 inactive
CCCN(C(=O)c1ccc(N2CCCC2=O)cc1)c1c(N)n(Cc2ccccc2)c(=O)[nH]c1=O	none (no result: MEKK3 PB1 HTS, MEKK2wt PB1 HTS, MEKK2 mut-MEK5) | GRK2 CP1 inactive | FAM quench CP1 inactive
CSc1ccc(CN2CCN(C(C)C)C(CCO)C2)cc1 (configuration not stated)	GRK2 aptamer HTS 91 | GRK2 CP1 inactive | FAM quench CP1 inactive
Cc1cc(CNC(=O)CC2C(=O)NCCN2Cc2ccccc2)nn1C (configuration not stated)	none
N/C(=N\N=Cc1ccc2c(c1)OCO2)NN=Cc1ccc2c(c1)OCO2	none (no result: MEKK3 PB1 HTS, GRK2 aptamer HTS, MEKK2wt PB1 HTS, MEKK2 mut-MEK5)
O=C1NCCN(Cc2ccc(-c3ccccc3)cc2)C1CC(=O)N1CCN(CCO)CC1 (configuration not stated)	GRK2 aptamer HTS 100 | GRK2 CP1 inactive | FAM quench CP1 inactive
O=c1oc2ccccc2nc1/C=C(O)/C=C/c1ccc(F)cc1	none
CN(c1ccccc1)S(=O)(=O)c1ccc(C(=O)OCC(=O)NCc2cccs2)cc1	none
O=C(c1ccccc1)C1C(c2ccccc2)C1[N+](=O)[O-] (configuration not stated)	none
Oc1c(Br)cc(Br)cc1C=NCc1ccccc1	none
CS(=O)(=O)c1ccc(C(=O)OCC(=O)N2CCCc3ccccc32)cc1	none (no result: MEKK3 PB1 HTS, MEKK2wt PB1 HTS, MEKK2 mut-MEK5)
C#CCOCCOCCOCCNc1nc(N2CCN(C(=O)CCCCCCCCCCNC(=O)[C@@H]([C@H](C)O)n3cc(C)nn3)CC2)nc(N2CCN(C(=O)CCCCCCCCCCNC(=O)[C@@H]([C@H](C)O)n3cc(C)nn3)CC2)n1	GRK2 aptamer HTS 52 (no result: MEKK3 PB1 HTS, MEKK2wt PB1 HTS, MEKK2 mut-MEK5) | GRK2 CP1 inactive | FAM quench CP1 inactive
CCC(C)Oc1nc2ccccc2nc1NS(=O)(=O)c1ccccc1 (configuration not stated)	GRK2 aptamer HTS 82 | GRK2 CP1 inactive | FAM quench CP1 inactive
COc1ccc(-c2c(NC(C)=O)n(C)c3ccccc3c2=O)cc1	none
CCOc1ccc(C2=NNC(c3cccnc3)=Nc3ccc(OC)cc32)cc1	GRK2 aptamer HTS 100 | GRK2 CP1 inactive | FAM quench CP1 inactive
